In the supplement of paper PMC12669032:
Unmarked numbers belong to inactive results.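 How the source made its calls: active = AUC reduced over 20% with Padj below 0.05 in at least 2 of 3 replicates; inactive = otherwise.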

system: Roseburia intestinalis; assay: growth AUC relative to DMSO control (median of replicates) (fraction); higher = more growth (less inhibition), active = hit call of the paper; conditions: 20 µM; 24 h
In short: (§1)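 Starting at OD600 0.05, gut bacterial monocultures in mGAM were grown anaerobically at 37 °C with 20 µM compound (1% DMSO) under pierced gas-permeable seals. OD600 was read every hour for 24 h, and the lowest OD of each curve was set to 0. Area under the growth curve was normalised to the plate median of solvent-only wells, or to row and column medians on the industrial chemical plate, and the median of three biological replicates grown on separate days is given.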

| SMILES | growth AUC |
| --- | --- |
| CS(=O)(=O)c1ccc(C(=O)O)c(N)c1 | 1.07 |
| CC(C)N(C(=O)C(=O)O)c1ccccc1 | 1.02 |
| O=C(O)Cc1c(Cl)ccc(Cl)c1Cl | 0.979 |
| N[C@@H](Cc1cc(I)c(Oc2cc(I)c(O)c(I)c2)c(I)c1)C(=O)O | 0.798 |
| CN(C)C(=O)Nc1ccccc1 | 0.983 |
| CCCCCCCCSCCO | 0.944 |
| O=C(O)Cc1cccc2ccccc12 | 1.04 |
| CCCCOCN(C(=O)CS(=O)(=O)[O-])c1c(CC)cccc1CC.[Na+] | 0.935 |
| CC(=O)Oc1c(Cl)c(Cl)c(Cl)c(Cl)c1Cl | 1.04 |
| N#Cc1c(N)nc(NC2CC2)nc1N | 0.999 |
| CCc1cccc(C)c1N(C(=O)CS(=O)(=O)[O-])C(C)COC.[Na+] (stereo not drawn) | 0.925 |
| Cn1cc(C(=O)Nc2ccc(F)cc2-c2ccc(Cl)c(Cl)c2)c(C(F)F)n1 | 0.989 |
| CCCCOC(=O)[C@@H](C)Oc1ccc(Oc2ccc(C(F)(F)F)cn2)cc1 | 0.973 |
| COc1nc(NC(=O)NS(=O)(=O)c2ccccc2C(F)(F)F)nc(C(F)(F)F)n1 | 0.993 |
| COc1cc(OC)nc(NC(=O)NS(=O)(=O)c2c(-c3nnn(C)n3)cnn2C)n1 | 0.948 |
| NC(=O)c1c(Cl)cccc1Cl | 0.906 |
| CC(Oc1ccc(Cl)cc1Cl)C(=O)NC(C)(C#N)C(C)C (stereo not drawn) | 0.968 |
| O=[N+]([O-])c1ccc(O)cc1 | 1.14 |
| COc1ccccc1C(=O)NS(=O)(=O)c1ccc(C(=O)NC2CC2)cc1 | 0.978 |
| Cc1[nH]n(C)c(=O)c1C(=O)c1ccc(C(F)(F)F)cc1S(C)(=O)=O | 1.01 |

| SMILES | growth AUC |
| --- | --- |
| CC(C)(NC(=O)NCc1ccccc1Cl)c1ccccc1 | 1.09 |
| Cc1c(Br)c2ccc(F)cc2n1S(=O)(=O)c1ncn(S(=O)(=O)N(C)C)n1 | 1.06 |
| COC(=O)c1ccc(CNS(C)(=O)=O)cc1S(=O)(=O)NC(=O)Nc1nc(OC)cc(OC)n1 | 0.973 |
| CCCOC(=O)c1ccc(O)cc1 | 1 |
| CCCN(CCOc1c(Cl)cc(Cl)cc1Cl)C(N)=O | 0.939 |
| CCN(CC)C(=O)SCc1ccccc1Cl | 1.01 |
| CC(C)(c1cc(Br)c(O)c(Br)c1)c1cc(Br)c(O)c(Br)c1 | 0.0954 (active) |
| CCCOC(=O)NCCCN(C)C | 1.02 |
| Oc1ccc2nc(-c3cscn3)[nH]c2c1 | 1.03 |
| O=C(Nc1ccc(F)cc1)c1cccc(Oc2cccc(C(F)(F)F)c2)n1 | 0.918 |
| CCOC(=O)C1=NN(c2ccc(Cl)cc2Cl)C(C)(C(=O)OCC)C1 (stereo not drawn) | 0.952 |
| O=c1cc(Cl)[nH]nc1-c1ccccc1 | 0.977 |
| CC(C)(SC(=O)N1CCCCC1)c1ccccc1 | 1.05 |
| Nc1ccc(S(=O)(=O)Nc2cnc3ccccc3n2)cc1 | 0.991 |
| Cc1cc(C)cc(O)c1 | 1.03 |
| Br[C@@H]1CC[C@@H](Br)[C@@H](Br)CC[C@@H](Br)[C@@H](Br)CC[C@H]1Br | 1 |
| CC[N+](CC)(CC(=O)Nc1c(C)cccc1C)Cc1ccccc1.O=C([O-])c1ccccc1 | 1.02 |
| CCNc1nc(N)nc(Cl)n1 | 1.01 |
| O=C1NC(=O)c2ccccc21 | 1.11 |

system: Streptococcus salivarius; assay: as above; conditions: 20 µM; 24 h
In short: as §1

| SMILES | growth AUC |
| --- | --- |
| CS(=O)(=O)c1ccc(C(=O)O)c(N)c1 | 1.03 |
| CC(C)N(C(=O)C(=O)O)c1ccccc1 | 1.02 |
| O=C(O)Cc1c(Cl)ccc(Cl)c1Cl | 1.01 |
| N[C@@H](Cc1cc(I)c(Oc2cc(I)c(O)c(I)c2)c(I)c1)C(=O)O | 0.923 |
| CN(C)C(=O)Nc1ccccc1 | 0.969 |
| CCCCCCCCSCCO | 0.959 |
| O=C(O)Cc1cccc2ccccc12 | 0.99 |
| CCCCOCN(C(=O)CS(=O)(=O)[O-])c1c(CC)cccc1CC.[Na+] | 0.97 |
| CC(=O)Oc1c(Cl)c(Cl)c(Cl)c(Cl)c1Cl | 0.909 |
| N#Cc1c(N)nc(NC2CC2)nc1N | 1 |
| CCc1cccc(C)c1N(C(=O)CS(=O)(=O)[O-])C(C)COC.[Na+] (stereo not drawn) | 0.878 |
| Cn1cc(C(=O)Nc2ccc(F)cc2-c2ccc(Cl)c(Cl)c2)c(C(F)F)n1 | 0.897 |
| CCCCOC(=O)[C@@H](C)Oc1ccc(Oc2ccc(C(F)(F)F)cn2)cc1 | 0.969 |
| COc1nc(NC(=O)NS(=O)(=O)c2ccccc2C(F)(F)F)nc(C(F)(F)F)n1 | 1.02 |
| COc1cc(OC)nc(NC(=O)NS(=O)(=O)c2c(-c3nnn(C)n3)cnn2C)n1 | 0.953 |
| NC(=O)c1c(Cl)cccc1Cl | 0.991 |
| CC(Oc1ccc(Cl)cc1Cl)C(=O)NC(C)(C#N)C(C)C (stereo not drawn) | 0.918 |
| O=[N+]([O-])c1ccc(O)cc1 | 1 |
| COc1ccccc1C(=O)NS(=O)(=O)c1ccc(C(=O)NC2CC2)cc1 | 1.01 |
| Cc1[nH]n(C)c(=O)c1C(=O)c1ccc(C(F)(F)F)cc1S(C)(=O)=O | 1.03 |

| SMILES | growth AUC |
| --- | --- |
| CC(C)(NC(=O)NCc1ccccc1Cl)c1ccccc1 | 1 |
| Cc1c(Br)c2ccc(F)cc2n1S(=O)(=O)c1ncn(S(=O)(=O)N(C)C)n1 | 1.06 |
| COC(=O)c1ccc(CNS(C)(=O)=O)cc1S(=O)(=O)NC(=O)Nc1nc(OC)cc(OC)n1 | 1.07 |
| CCCOC(=O)c1ccc(O)cc1 | 0.979 |
| CCCN(CCOc1c(Cl)cc(Cl)cc1Cl)C(N)=O | 0.972 |
| CCN(CC)C(=O)SCc1ccccc1Cl | 1.02 |
| CC(C)(c1cc(Br)c(O)c(Br)c1)c1cc(Br)c(O)c(Br)c1 | 0.144 (active) |
| CCCOC(=O)NCCCN(C)C | 0.967 |
| Oc1ccc2nc(-c3cscn3)[nH]c2c1 | 1.07 |
| O=C(Nc1ccc(F)cc1)c1cccc(Oc2cccc(C(F)(F)F)c2)n1 | 0.956 |
| CCOC(=O)C1=NN(c2ccc(Cl)cc2Cl)C(C)(C(=O)OCC)C1 (stereo not drawn) | 0.994 |
| O=c1cc(Cl)[nH]nc1-c1ccccc1 | 1.03 |
| CC(C)(SC(=O)N1CCCCC1)c1ccccc1 | 0.98 |
| Nc1ccc(S(=O)(=O)Nc2cnc3ccccc3n2)cc1 | 1.03 |
| Cc1cc(C)cc(O)c1 | 1.03 |
| Br[C@@H]1CC[C@@H](Br)[C@@H](Br)CC[C@@H](Br)[C@@H](Br)CC[C@H]1Br | 0.521 (active) |
| CC[N+](CC)(CC(=O)Nc1c(C)cccc1C)Cc1ccccc1.O=C([O-])c1ccccc1 | 1.01 |
| CCNc1nc(N)nc(Cl)n1 | 1.03 |
| O=C1NC(=O)c2ccccc21 | 1 |
